From PubChem BioAssay AID588405 (Sanford-Burnham Center for Chemical Genomics, 2011)
Among all 360,000 compounds or so, about 6,200 (1.7%) were called active. The sample holds actives, similar compounds and a random draw of the others, so the mix is not that of the screen. A number with no mark means an inactive call.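 The calls were made as follows: active = inhibition of at least 50% at 20 µM; inactive = the rest.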

Test: inhibition of PEG-3 promoter activity – cell-based, HeLa, luciferase luminescence, primary screen (AID 588405)
Details: HeLa PEG-Prom luciferase reporter, overnight, at 20 µM, hits give high values

Row | Structure (SMILES) | inhibition
1 | Cc1ccc(-c2cnc(C(O)c3cc(Cl)cc(Cl)c3)[nH]2)cc1 (stereo not drawn) | 37.2%
2 | CCOC(=O)c1sc(NC(=O)CCN2CCOCC2)c(C(=O)OCC)c1C | 4.41%
3 | CC(C)CNC(=O)C(=O)NCC(c1ccc2c(c1)OCO2)N1CCOCC1 (stereo not drawn) | -15.4%
4 | CCOc1ccc2[nH]c(=O)c(CN(CCCO)S(=O)(=O)c3ccc(F)cc3)cc2c1 | 12.7%
5 | CCOc1ccc2nc(NC(=O)c3cc([N+](=O)[O-])ccc3N3CCOCC3)sc2c1 | 61.8% (active)
6 | O=C1NCC(c2ccccc2)(c2ccccc2)C(=O)N1 | -0.6%
7 | CC1(C(=O)NCC2CCOCC2)Cc2c(-c3cccc(C(N)=O)c3)ccnc2O1 (stereo not drawn) | 8.22%
8 | COc1ccc(S(=O)(=O)N2CCCCCC2)cc1C(=O)N(C)Cc1cccc(OC)c1OC | 5.19%
9 | COCCNc1ncnc2c1ncn2[C@H]1CN(CCN2CCOCC2)C[C@@H](CO)O1 | 0.57%
10 | COC(=O)/C=C\C(=O)Nc1cccc([N+](=O)[O-])c1 | 106% (active)
11 | OC[C@@H]1CN(Cc2ccc(Cl)cc2)C[C@H](n2cnc3c(NCc4ccncc4)ncnc32)O1 | 8.27%
12 | COc1ccc2c(c1OC)C(=O)OC2Nc1nc(-c2ccccc2)cs1 (stereo not drawn) | 104% (active)
13 | Cc1cccnc1C(NC(=O)C1CCN(Cc2ccc(Cl)c(Cl)c2)CC1)c1ccc(Cl)cc1 (stereo not drawn) | 2.43%
14 | CCC(C)N(C(=O)CSc1nnnn1-c1ccccc1OC)C1CCS(=O)(=O)C1 (stereo not drawn) | 6.27%
15 | COc1ccccc1-c1c(C#N)c(N)nc2c1CCC2 | 8.52%
16 | O=C(NCCO)c1cccc(-c2cccc3nccn23)c1 | -16.2%
17 | O=C1NC[C@@H](c2ccccc2)OC(=O)[C@H](Cc2ccc(F)cc2)CC/C=C/C[C@H]1CC(=O)N(CCO)Cc1ccccc1 | 54.9% (active)
18 | CSc1ccc(CNC(=O)C2(C)CCCN2C)cc1 (stereo not drawn) | 7.21%
19 | CN1CCc2ccccc2C1Cc1ccccc1NC(=O)c1sc2ccccc2c1Cl (stereo not drawn) | -137%
20 | CCc1nc2c(OCCOc3ccc(F)cc3)cccn2c1N(C)C(=O)c1ccccc1F | 14.6%
21 | CSCCC(NS(=O)(=O)c1ccc2c(c1)oc(=O)n2C)C(=O)NC1CCCc2ccccc21 (stereo not drawn) | 3.82%
22 | O=C(O)CSc1c2c(nc3cc(C(=O)Nc4cccc(C(F)(F)F)c4)ccc13)CCCC2 | 13.5%

Row | Structure (SMILES) | inhibition
23 | CNc1cnc(-c2cc(OC)c(OC)c(OC)c2)cn1 | -13.3%
24 | c1ccc(C[C@H]2CNCCN2CCC23CC4CC(CC(C4)C2)C3)cc1 | 96.8% (active)
25 | O=c1c2c3c(sc2n(CCN2CCCC2)c(=O)n1Cc1ccccc1)CCCCC3 | -15%
26 | Cc1ccc([C@@H]2CC(=O)[C@@H]3CN(S(=O)(=O)c4ccc(C)cc4)[C@H](c4ccccc4F)C[C@@H]3N2S(=O)(=O)c2ccc(Cl)cc2)cc1 | 13.7%
27 | CCOc1ccc(C(CCc2ccccc2)NC(=O)c2ccc(OC)c(OC)c2)cc1OCC (stereo not drawn) | 11.6%
28 | CNC[C@H](CC1CCCCC1)NC[C@H](NCCC1CCCC1)[C@H](C)O | 73.8% (active)
29 | CC12CCC(=O)C=C1CCC1C2C(O)CC2(C)C1CCC2(O)C(O)CO (stereo not drawn) | 10.9%
30 | O=C(/C=C/[C@H]1O[C@@H](n2ccc(=O)[nH]c2=O)[C@H](O)[C@@H]1O)NCc1ccccn1 | 12.5%
31 | Cc1ccc(C(=O)N2CCN(S(=O)(=O)N3CCOCC3)CC2)cc1 | 5.77%
32 | COC(=O)c1ccc(COc2ccc(/C=C/C(=O)c3ccc(OC)c(CSCC(=O)O)c3)cc2OC)cc1 | -5.11%
33 | Brc1ccc(Nc2c3c(nc4ncnn24)CCC3)cc1 | 22.3%
34 | Cc1ccc(NS(=O)(=O)c2cc3c(cc2Br)NC(=O)CO3)cc1C | 24.2%
35 | CC1(C(=O)NS(=O)(=O)c2cccs2)CCN1C(=O)Cc1ccc(-c2ccccc2)cc1 (stereo not drawn) | 1.06%
36 | O=C(NC1CCCC1)C1CCN(C(=O)Nc2cccc(Cl)c2)CC1 | 17%
37 | Cn1c(Cc2csc(N)n2)nnc1SC/C=C/c1ccccc1 | -0.48%
38 | Brc1ccc(-c2noc(-c3ccccc3)n2)o1 | -291%
39 | COc1ccc(NC(=O)c2cc(-c3cc(OC)c(OC)c(OC)c3)nc3ccccc23)c(OC)c1 | 50.8% (active)
40 | C[C@@H]1CN([C@@H](C)CO)C(=O)CCCn2cc(nn2)CO[C@H]1CN(C)S(=O)(=O)c1ccc(-n2cccn2)cc1 | -0.13%
41 | COc1ccc(Sc2ccc(NC(=O)c3cccc(Cl)c3)cc2C#N)cc1 | 14.8%
42 | COc1ccc(-c2cc(C(F)(F)F)nc(S(C)(=O)=O)n2)cc1OC | 104% (active)
43 | COc1ccc(CN(Cc2ccc(OC)cc2)C(=O)c2cccs2)cc1 | 0.72%
